Source: PubChem BioAssay
Sampled rows, rich in hits. Any-hit rate of the full collection: about 32%.
PostGolgi ctrl – growth of the yeast control strain, post-Golgi counter-screen; AID 738; efflux-deficient yeast background strain, growth absorbance A615, 16 h; actives 5% (n = 98,000); inhibition, % at 10 µM
CYP2C9 inhib – inhibitors of human CYP2C9 | P11712 | CYP2C9 Supersomes, luciferin-H conversion, luminescence | inhibition, % at 5 µM | actives 20% (n = 96,000) | AID 777;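 active = blocking of liver enzyme CYP2C9 beyond about 50% at 5 µM, limit read from the data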
Target sequence (P11712 whole entry, looked up): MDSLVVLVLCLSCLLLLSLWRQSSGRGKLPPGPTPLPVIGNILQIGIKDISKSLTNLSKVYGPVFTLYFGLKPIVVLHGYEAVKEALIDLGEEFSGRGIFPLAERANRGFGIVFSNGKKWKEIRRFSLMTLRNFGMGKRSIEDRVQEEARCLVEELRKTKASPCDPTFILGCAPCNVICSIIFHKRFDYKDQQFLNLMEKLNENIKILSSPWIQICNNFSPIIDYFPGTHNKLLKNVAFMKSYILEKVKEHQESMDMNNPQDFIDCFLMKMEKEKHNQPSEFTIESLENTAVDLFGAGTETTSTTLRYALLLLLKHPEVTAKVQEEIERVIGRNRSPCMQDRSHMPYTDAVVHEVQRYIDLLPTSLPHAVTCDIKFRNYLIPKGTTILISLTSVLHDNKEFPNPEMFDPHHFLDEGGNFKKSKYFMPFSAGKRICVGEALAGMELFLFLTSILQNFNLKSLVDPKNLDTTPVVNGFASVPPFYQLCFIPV
PostGolgi yeast – growth inhibition of a yeast mutant, post-Golgi transport screen. post-Golgi transport phenotypic cell assay. inhibition, % at 10 µM. actives 0.9% (n = 98,000). AID 739;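 note: yeast cells grown in 1536-well plates; yeast grown about 18 h at 30C before absorbance read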
CYP2C19 inh – human CYP2C19 inhibition; P33261; actives 21% (n = 96,000); AID 778; CYP2C19 Supersomes, luciferin-H EGE luminescence, 30 min; inhibition, % at 5 µM;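 active = CYP2C19 inhibition above a set limit at 5 µM in the primary screen, cut at about 50% in these data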;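 note: plate controls were negative control wells for no effect and 2.5 mM tranylcypromine positive control for full effect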
CYP2C9 activ – increases human cytochrome P450 2C9 activity; P11712; recombinant CYP2C9, luciferin-H conversion, luminescence; stronger effect = higher value; factor 1 = untreated enzyme, 0 = blocked; activation factor at 5 µM; actives 1.4% (n = 96,000); AID 1024;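 active = activation factor of 2 or more for CYP2C9 at a 5 µM dose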;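 note: 0 = sulfaphenazole-blocked wells and 1 = vehicle-only wells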
CYP2C19 activ – activators of human cytochrome P450 2C19 | P33261 | recombinant CYP2C19, luciferin-H EGE luminescence; stronger effect = higher value; 0 = fully inhibited enzyme, 1 = untreated enzyme | activation factor at 5 µM | 96,000 tested, under 10 active;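 active = activation factor of at least 2 at 5 µM in the primary screen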;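 note: 0 = wells with 2.5 mM tranylcypromine and 1 = vehicle-only wells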
* marks the source's active call; other numbers are inactive results; . = no result given. Cut-off read from the data, not from the text of the source, unless noted: active = inhibition above about 30%; inactive = the rest.

SMILES | PostGolgi ctrl | CYP2C9 inhib | PostGolgi yeast | CYP2C19 inh | CYP2C9 activ | CYP2C19 activ
CC(C)C[C@H](N)c1nnc(S(=O)(=O)Cc2ccc(F)cc2)o1 | 9.6 | 5.7 | -6.1 | 17.2 | 0.9 | 0.8
CCCC(C)n1[nH]c(=O)cc1N (stereo unspecified) | 1.6 | . | 2.2 | . | . | .
Cc1cc(N2C(=O)C(=O)/C(=C(/O)c3ccc(F)cc3)C2c2ccc(Cl)cc2)no1 (stereo unspecified) | 9.3 | 56.7* | -2.4 | 3.3 | 0.4 | 1
FC(F)Sc1ccc(NC(=S)NCC2CCCCC2)cc1 | 38.2* | -27.8 | 36.4* | 95.9* | 1.3 | 0
CCc1cccc(NC(=O)c2ccc(Br)o2)c1 | 20.3 | 17.9 | 6.4 | 69.7* | 0.8 | 0.3
Cc1occc1-c1nnc(SCC(=O)c2c(N)n(Cc3ccccc3)c(=O)n(C)c2=O)n1C | -1.4 | 13.0 | -0.3 | 12.8 | 0.9 | 0.9
CCn1c(SCC(=O)Nc2cc(C)ccc2C)nc2c(c1=O)SC(C)C2 (stereo unspecified) | 7.5 | 76.2* | 2.5 | 20.2 | 0.2 | 0.8
CCn1c(SCC(=O)c2ccc(OC)cc2)nnc1C1CC1 | 3.0 | -7.5 | 5.0 | 54.9* | 1.1 | 0.5
CCc1nnc(NC(=O)CC(CN(C)S(=O)(=O)c2ccccc2)c2ccccc2)s1 (stereo unspecified) | 1.4 | 43.9 | 1.5 | 24.0 | 0.6 | 0.8
O=C(CSCc1cnn(-c2ccccc2)c1-n1cccc1)NCc1cccs1 | 7.8 | 80.6* | 0.7 | 53.2* | 0.2 | 0.5
Cc1cc(=O)n2nc(N3CCC(C(=O)NC4CCCc5ccccc54)CC3)sc2n1 (stereo unspecified) | 5.8 | 21.4 | -0.3 | 15.2 | 0.8 | 0.8
C=CCn1c(COc2ccccc2)nnc1SC(C)C(=O)N/N=C/c1cc(Cl)ccc1O (stereo unspecified) | 11.0 | 50.0* | 0.9 | 35.1 | 0.5 | 0.6
Cc1nc(SC2CC(=O)N(c3cc(Cl)cc(Cl)c3)C2=O)nc2c1CCCC2 (stereo unspecified) | 59.5* | 47.0 | 13.6 | 28.1 | 0.5 | 0.7
CC(=O)C1=C(O)C(=O)N(c2ccc(C(=O)O)cc2)C1c1ccccc1 (stereo unspecified) | -3.6 | -0.2 | -5.9 | 5.0 | 1 | 0.9
CCCCn1c(NC(=O)c2ccccc2)c(C#N)c2nc3ccccc3nc21 | 1.0 | 81.3* | -8.2 | -1.4 | 0.2 | 1
O=C(Cc1c(O)c2ccccc2[nH]c1=O)NC1CCCCCCC1 | 8.1 | 10.8 | -3.5 | 8.7 | 0.9 | 0.9
COC(=O)c1ccc(CSc2n[nH]c(=S)s2)o1 | 21.9 | 57.9* | -1.0 | 19.6 | 0.4 | 0.8
COc1ccc(-n2c(COc3cccc4ccccc34)nnc2SCC(=O)NCc2ccco2)cc1 | 13.8 | 55.3* | 13.8 | 27.8 | 0.4 | 0.7
O=C(CN1CCN(c2ccccc2)CC1)Nc1cccc(C(F)(F)F)c1 | 0.7 | 28.8 | -13.4 | 26.6 | 0.7 | 0.7
COC(=O)c1c(C(=O)OC)c2ccncn2c1Cl | -8.3 | 80.0* | 4.1 | 80.7* | 0.2 | 0.2
CCN(c1ccccc1)S(=O)(=O)c1ccc(NCC2COc3ccccc3O2)nc1 (stereo unspecified) | 55.6* | 84.1* | 15.2 | 51.8* | 0.2 | 0.5
CCOC(=O)N1CCC(N2Cc3cccc(C(=O)Nc4ccc(CC)cc4)c3C2=O)CC1 | 34.4* | 99.8* | -0.2 | 93.8* | 0 | 0.1
CCCC1CCc2c(c3ccccc3[nH]c2=O)O1 (stereo unspecified) | 22.5 | 24.9 | 8.4 | 41.5 | 0.8 | 0.6
COc1ccccc1N1CC(C(=O)OCC(=O)c2ccc(F)cc2)CC1=O (stereo unspecified) | 2.7 | -64.2 | 1.0 | 26.3 | 1.6 | 0.7
Cc1ccc2[nH]c(=O)c(CN(CC3CCCO3)C(=O)c3ccncc3)cc2c1 (stereo unspecified) | -7.0 | 84.3* | 3.2 | 97.8* | 0.2 | 0
Cc1ccc2c(c1)C1CN(C)CCC1N2CC(=O)N(C)c1ccccc1 (stereo unspecified) | 17.2 | 5.7 | 1.1 | 2.6 | 0.9 | 1
Cc1c(NC(=O)CCC2CCCCC2)c(=O)n(-c2ccccc2)n1C | 5.2 | -3.4 | -6.3 | -3.3 | 1 | 1
CCOC(=O)N1CCN(C(=O)CCCn2c(=S)[nH]c3ccc(Br)cc3c2=O)CC1 | 1.0 | 69.1* | 5.0 | 73.2* | 0.3 | 0.3
CC(=O)c1c(C)nn(CCC(=O)O)c1C | 13.8 | -5.3 | 10.1 | -3.4 | 1.1 | 1
